# Test results published in PubChem BioAssay (NCATS).
# Records with an inconclusive call do not appear. Where a call stands in place of a potency, no number is given. The source made the active and inactive calls. The call rests on the fitted dose curve; in most records, active means well fitted curve in the direction sought with a large enough effect; inconclusive means small, poorly fitted or top-dose-only effect, or another doubt; inactive means no such curve, though single readings can be large; an effect the other way counts as inactive or inconclusive.
# Columns and labels:
# [1] = biological target: Arylsulfatase A (Homo sapiens) (UniProt P15289); test: qHTS screen for enhancers of Arylsulfatase A (ASA1): LOPAC Validation Assay (AID 720538); settings: ASA enzyme activity, LOPAC qHTS enhancer assay; series mostly up to 57.5 µM
# Outline: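 SV40-transformed skin fibroblasts from an MLD patient (ASA-I179S) were treated with compounds for 48h at 37 degree C, then lysed with 0.5mM pNCS final substrate for 14h at room temperature; NaOH stop, fluorescence read (Ex=525 nm; Em=598 nm).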
# [2] = qHTS for compounds that reverse cellular toxicity of Amyloid beta (A-beta) peptide in yeast: LOPAC Validation Assay (AID 720559); settings: yeast expressing A-beta; Potency: rescue of growth toxicity; series mostly up to 46.1 µM
# Outline: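 Yeast cells expressing toxic A-beta were combined with pinned compounds in growth medium and incubated 48 hr at 30 C. Growth was read as absorbance at 600 nm and normalized to DMSO and to an equimolar FeCl3/clioquinol positive control.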
# [3] = qHTS for Activators of Parkin Expression: LOPAC Validation Assay (NLuc Reporter) (AID 720572); settings: Parkin promoter NanoLuc reporter cells, luminescence; series mostly up to 46.1 µM
# Outline: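 Neuronal cells with a Parkin promoter-driven FLuc/NLuc coincidence reporter were treated 24 h at 37 C in 7-point dose response (LOPAC). NLuc luminescence read after FLuc; signals normalized to DMSO and positive control (100%).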
# Sequence of Arylsulfatase A (Homo sapiens) (P15289 whole entry, looked up): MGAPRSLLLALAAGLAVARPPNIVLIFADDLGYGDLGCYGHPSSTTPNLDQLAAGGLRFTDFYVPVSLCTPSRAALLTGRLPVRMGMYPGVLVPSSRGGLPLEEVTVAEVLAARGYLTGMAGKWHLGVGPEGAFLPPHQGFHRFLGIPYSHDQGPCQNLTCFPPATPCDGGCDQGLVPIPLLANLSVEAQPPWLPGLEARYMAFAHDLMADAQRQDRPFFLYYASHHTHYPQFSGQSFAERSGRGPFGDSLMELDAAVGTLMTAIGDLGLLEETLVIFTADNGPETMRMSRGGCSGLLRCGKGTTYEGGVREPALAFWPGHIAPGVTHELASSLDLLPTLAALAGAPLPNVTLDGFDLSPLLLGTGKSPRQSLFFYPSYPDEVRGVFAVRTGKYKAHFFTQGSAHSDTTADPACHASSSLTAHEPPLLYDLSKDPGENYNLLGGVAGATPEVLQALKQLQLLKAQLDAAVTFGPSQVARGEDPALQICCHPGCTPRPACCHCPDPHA
Compound,Potency [1],Potency [2],Potency [3]
O=C1NC(=O)/C(=C/c2ccc(-c3ccc(F)cc3O)o2)S1,inactive,inactive,inactive
Cc1cc(NC2CCCCC2)nc(-n2nc(C)cc2C)n1,inactive,inactive,inactive
O=C(O)[C@@H]1C[C@H](C(=O)O)N1,inactive,inactive,inactive
O=[N+]([O-])c1ccc2c(c1)S(=O)(=O)C=C2,inactive,inactive,inactive
O=C(O)CC1CCCc2ccccc2C1O (stereo not given),inactive,inactive,inactive
C[N+](C)(C)CC(=O)[O-],inactive,inactive,inactive
O=c1[nH]c2cc(Cl)c(Cl)cc2[nH]c1=O,inactive,inactive,inactive
O=C(O)/C=C/C(O)c1ccc(Cl)cc1 (stereo not given),inactive,–,inactive
CCCCCCCCCCCCCCCC(=O)NCC(COP(=O)([O-])OCC[N+](C)(C)C)OCC (stereo not given),inactive,–,inactive
NCCCCC(=O)O,–,inactive,–
CCCCCCCCCCCCCCCCCC(=O)OC(CC(=O)O)C[N+](C)(C)C (stereo not given),inactive,–,inactive
Cc1nc2sccn2c(=O)c1CCN1CCC(=C(c2ccccc2)c2ccc(F)cc2)CC1,inactive,–,inactive
Ic1ccc(N2CCN(Cc3c[nH]c4ncccc34)CC2)cc1,inactive,inactive,inactive
CCCCCCCCCCCCCCCCCCNC(=O)OCC(COP(=O)([O-])OCC[n+]1ccsc1)OC (stereo not given),inactive,–,inactive
C=C[C@H]1CN2CC[C@@H]1C[C@@H]2[C@@H](O)c1ccnc2ccc(OC)cc12,–,inactive,–
CN(C)c1nc2c(Br)c(Br)c(Br)c(Br)c2[nH]1,–,inactive,–
Cn1ncc(S(=O)(=O)Cc2ccccc2)c(Br)c1=O,inactive,inactive,inactive
CC(=O)/C=C1\C(=O)N(C)c2ccccc21,inactive,–,inactive
N[C@@H](CC(=O)O)C(=O)O,inactive,–,inactive
O=C(O)c1cc(=O)c2ccccc2[nH]1,inactive,–,inactive
CC(C)ON([C@@H](C(=O)NO)C(C)C)S(=O)(=O)c1ccc(-c2ccccc2)cc1,inactive,–,inactive
CCCCCCCCc1ccc(-c2ccc(C(=O)O)cc2)cc1,inactive,–,inactive
